Screening data as filed in PubChem BioAssay.
The list is not random: actives were taken first. Their share in the collection is about 28%.
CYP2C9 inh: blockers of cytochrome P450 2C9 activity – biochemical, luminescence, ADME assay, primary screen | P11712 | hit rate 20% among 96,000 | inhibition, % at 5 µM | CYP2C9 Supersomes, luciferin-H conversion;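 active = blocking of liver enzyme CYP2C9 beyond about 50% at 5 µM, limit read from the data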
CYP2C19 act: human CYP2C19 activators, primary screen, biochemical, luminescence | Cytochrome P450 2C19 (Homo sapiens), P33261 | recombinant CYP2C19, luciferin-H EGE luminescence; hits give high values; 0 = fully inhibited enzyme, 1 = untreated enzyme | activation factor at 5 µM | 96,000 tested, under 10 active;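 active = activation factor of at least 2 at 5 µM in the primary screen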
CYP2C9 act: human CYP2C9 activators, primary screen, biochemical, luminescence. Cytochrome P450 2C9 (Homo sapiens), P11712. activation factor at 5 µM. recombinant CYP2C9, luciferin-H conversion; hits give high values; factor 1 = untreated enzyme, 0 = blocked. hit rate 1.4% among 96,000;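 active = activation factor of 2 or more for CYP2C9 at a 5 µM dose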
CYP2C19 inh: blockers of cytochrome P450 2C19 activity – biochemical, luminescence, ADME assay, primary screen. CYP2C19 Supersomes, luciferin-H EGE luminescence, 30 min. hit rate 21% among 96,000. inhibition, % at 5 µM. AID 778, 2007;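 active = CYP2C19 inhibition above a set limit at 5 µM in the primary screen, cut at about 50% in these data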
hDAT+cocaine: changed hDAT dopamine uptake under cocaine IC80, either direction, primary screen, cocaine antagonist project, cell-based, LLC-PK1 hDAT, [14C]-dopamine uptake, MLSMR. Sodium-dependent dopamine transporter (Homo sapiens), Q01959. LLC-PK1 hDAT cells, [14C]-dopamine uptake with cocaine IC80; actives deviate in either direction. B-score at 10 µM. hit rate 1.3% among 110,000. AID 449768, 2010;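 active = Z score or B-score, a plate-position-corrected score, falls beyond the plate's 99.7% confidence bounds, in either direction; inactive = both scores lie inside the 99.7% bounds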
D1 mod: D1 CRE-luciferase signal change, two-sided – cell-based, HEK293 D1, dopamine EC30, D1 allosteric modulator project, primary screen; D(1A) dopamine receptor (Homo sapiens), P21728; dopamine EC30 potentiation; actives deviate in either direction; B-score at 10 µM; hit rate 5.9% among 58,000; AID 641, 2007;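 active = luminescence count or its row- and column-corrected plate score outside the 99.7% band of the plate's sample wells, on either side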
Target sequence (P21728 whole entry, looked up): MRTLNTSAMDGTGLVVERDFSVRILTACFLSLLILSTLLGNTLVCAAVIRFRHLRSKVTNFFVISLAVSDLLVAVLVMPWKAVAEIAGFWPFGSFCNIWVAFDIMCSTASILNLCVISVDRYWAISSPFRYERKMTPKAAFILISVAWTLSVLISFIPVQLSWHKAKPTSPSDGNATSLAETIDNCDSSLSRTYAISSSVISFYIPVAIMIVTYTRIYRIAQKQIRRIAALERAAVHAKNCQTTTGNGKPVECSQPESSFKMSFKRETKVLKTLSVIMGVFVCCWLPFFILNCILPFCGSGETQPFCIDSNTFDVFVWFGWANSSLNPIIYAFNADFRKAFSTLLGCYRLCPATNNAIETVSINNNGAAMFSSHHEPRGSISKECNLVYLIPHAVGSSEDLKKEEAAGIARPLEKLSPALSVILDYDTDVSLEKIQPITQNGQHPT
Hits are given with their value; 0 = inactive; - = no result shown.

SMILES	CYP2C9 inh	CYP2C19 act	CYP2C9 act	CYP2C19 inh	hDAT+cocaine	D1 mod
CC(=O)c1cccc(NC(=O)CCS(=O)(=O)c2cccc3nonc23)c1	0	0	0	0	0	0
O=C(Nc1ccc(Oc2ccc3ccccc3c2)cc1)c1ccco1	0	0	0	0	0	-
COCCN(C(=O)Cc1cccs1)C(C(=O)NCc1ccc(OC)cc1)c1ccc(C(C)C)cc1 (stereo not drawn)	69	0	0	0	0	-
CSc1ccccc1NC(=O)CN(c1cc(C)cc(C)c1)S(C)(=O)=O	70.8	0	0	57.5	0	-
CCc1nnc(NC(=O)c2nc3nc(C)cc(C)n3n2)s1	0	0	0	0	-	-
COc1ccc(C)cc1NC(=O)CN1CCN(CC(=O)Nc2ccccc2F)CC1	0	0	0	61	-	0
COc1ccc(CNCc2cc3c(C(C)(C)C)nn(-c4ccccc4)c3[nH]c2=O)cc1	59	0	0	0	0	-
Cc1cc(-c2ccccc2)nc2cc(C(=O)N(Cc3ccccc3)Cc3ccccc3)nn12	-	-	-	-	0	-
Cc1cc(NC(=O)CSc2nnc3c(C)cc4ccccc4n23)no1	0	0	0	0	0	0
C=CCCCCCCCCC(=O)NNC1=CC(=O)CC(C)(C)C1	51	0	0	0	0	-
Cc1cc(C)c(S(=O)(=O)NCCn2ccc3ccccc32)c(C)c1	87	0	0	0	0	-
COC(=O)/C(=C(/F)SCC(C)=O)C(F)(F)F	69	0	0	0	0	-
O=C(CSc1nnc(-c2cccnc2)n1Cc1ccco1)N1c2ccccc2Sc2ccccc21	0	0	0	0	0	0
CCCNC(=O)c1ccc2nc(-c3ccccc3)c(-c3ccccc3)nc2c1	51.2	0	0	0	0	-
COc1ccc(S(=O)(=O)NCCSCc2ccccc2C)cc1Br	0	0	2	80.8	0	-
O=C(COC(=O)c1cccnc1)Nc1ccc(F)cc1	0	0	0	84	0	0
COc1ccc(CNC(=O)COC(=O)c2c(-c3c(F)cccc3Cl)noc2C)cc1OC	56	0	0	97	0	-
O=C(N/N=C/c1ccc(OCCCF)cc1)c1cc(OCC(F)(F)F)ccc1OCC(F)(F)F	0	0	0	0	0	-
O=C(CC(c1ccc(F)cc1)c1ccco1)N1CCCC1 (stereo not drawn)	0	0	0	78	0	-
C=C(C)CSc1nnc(-c2cccc(S(=O)(=O)N(C)C)c2)n1-c1cc(OC)ccc1OC	85.0	0	0	85.6	0	0
COc1ccc2nc(-c3ccco3)c(-c3ccco3)nc2c1	56.0	0	0	0	0	-
O=C1c2ccc(-c3nc4ccccc4o3)cc2C(=O)N1Cc1cccnc1	-	-	-	-	0	0
O=c1oc2ccccc2c2nccnc12	0	0	0	0	0	0
Cn1c(=O)[nH]c(=O)c2c1nc(NCCCn1ccnc1)n2CCOc1ccccc1	98.1	0	0	98.7	0	0
O=C(CCn1cccc1)Nc1ccc(F)cc1	0	0	0	62	0	-
SMILES	CYP2C9 inh	CYP2C19 act	CYP2C9 act	CYP2C19 inh	hDAT+cocaine	D1 mod
Cc1ccc(NC2=NC(c3ccco3)n3c(nc(C)cc3=O)N2)c(C)c1 (stereo not drawn)	0	0	0	0	-	0
COc1ccc(Cl)cc1NC(=O)N1CCN(S(C)(=O)=O)CC1	0	0	0	0	0	0
CC1CCCCC1NC(=O)CSc1nc2ccccc2c(=O)n1Cc1ccco1 (stereo not drawn)	0	0	0	0	-	0
c1ccc(OCc2nn3c(-c4ccccn4)nnc3s2)cc1	0	0	0	0	-9.4	-
Cc1cc(NC(=O)CN2CCN(S(=O)(=O)c3ccc4ccccc4c3)CC2)no1	0	0	0	0	0	-
CCCOCCOC(=O)c1[nH]c2c(c1C)C(=O)CC(c1cc(OC)ccc1OC)C2 (stereo not drawn)	-	-	-	-	0	-
O=C(NCc1ccco1)c1ccc(S(=O)(=O)N2CCCc3ccccc32)cc1	76	0	0	67	0	0
N#CC1=C(N)Oc2n[nH]c(-c3ccccc3)c2C1c1cccnc1 (stereo not drawn)	0	0	0	0	0	0
O=C(COC(=O)c1ccccc1NC(=O)c1ccco1)NCc1ccc2c(c1)OCO2	0	0	0	0	0	-
CCCCCCCCN1[C@@H](CC(=O)O)c2ccc(C(F)(F)F)cc2S1(=O)=O	-	-	-	-	0	-
CCCCOC(=O)C(C)Nc1n[nH]c(=S)[nH]c1=O (stereo not drawn)	79	0	0	0	0	-
Cc1cc(C(=O)Nc2ccc3c(c2)OCCO3)c(C)o1	0	0	0	0	0	0
O=C(NCCN1CCOCC1)NC1(C(F)(F)F)Oc2ccccc2O1	0	0	0	0	0	0
COC(=O)c1ccc(NC(=O)COc2ccc(S(=O)(=O)NC(C)C)cc2)cc1	0	0	0	0	0	0
O=C(COc1ccc(S(=O)(=O)N2CCOCC2)cc1)Nc1ccc(Cl)c(C(F)(F)F)c1	53.1	0	0	0	0	0
COCCOC(=O)c1[nH]c2c(c1C)C(=O)CC(c1cc(OC)ccc1OC)C2 (stereo not drawn)	59	0	0	0	0	0
CCOc1cc(S(=O)(=O)NCCc2ccccc2C)c(OCC)cc1-n1cnnn1	88.7	0	0	83.7	0	0
O=C(Nc1cccc(C(F)(F)F)c1)c1cccnc1N1CCN(c2ccccc2)CC1	0	0	0	58	0	-
Cc1cc(C)c(C#N)c(SC(F)F)n1	0	0	0	0	0	-
O=C(c1ccc(Nc2cccc(C(F)(F)F)c2)nc1)N1CCCC1	66	0	0	60	0	0
CN=C(Nc1ccc(Cl)cc1)c1cccc(C(F)(F)F)c1	0	0	0	74	0	-
CC(C(=O)N(C1CC1)C1(C(=O)Nc2ccccc2)CCCC1)N1C(=O)c2ccccc2C1=O (stereo not drawn)	0	0	0	0	0	0
CCOc1ccc(S(=O)(=O)N(C)c2ccc(OCC(=O)Nc3ccc4[nH]c(=O)[nH]c4c3)cc2)cc1	78	0	0	0	0	0
CCOC(=O)c1ccc(NC(=O)Nc2ccc3c(c2)OCCO3)cc1	-	-	-	-	0	-2.4
CCCC12CN3CC(CCC)(CN(C1)C3C(O)C(O)C(O)CO)C2=O (stereo not drawn)	0	0	0	0	0	-
O=C(NCC(=O)N(c1ccccc1)C(C(=O)NCC1CCCO1)c1ccccc1)c1ccco1 (stereo not drawn)	0	0	0	0	0	0
O=C(c1ccco1)N1CCN(S(=O)(=O)Cc2ccc(Cl)cc2)CC1	0	0	0	77.9	0	0
NCCS(=O)(=O)O	-	-	-	-	0	-
COc1ccccc1N(CC(=O)NCC1CCCO1)C(=O)CCC(=O)Nc1nccs1 (stereo not drawn)	-	-	-	-	0	-
Cc1ccc(CSC2=NCCN2C(=O)c2ccco2)cc1	0	0	0	0	0	0
